In PubChem BioAssay (NCATS):
Records with an inconclusive call do not appear. The source made the active and inactive calls. Unless noted, the call rests on the fitted dose curve; in most records, active means well fitted curve in the direction sought with a large enough effect; inconclusive means small, poorly fitted or top-dose-only effect, or another doubt; inactive means no such curve, though single readings can be large; an effect the other way counts as inactive or inconclusive.

Assays:
[1] = qHTS for Inhibitors of Plasmodium falciparum (DD2) proliferation (AID 504314);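 further: parasite DNA measured by SYBR Green fluorescence after red cell lysis; plate controls were DMSO vehicle for no effect and artemisinin wells for full effect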
In short: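 Infected RBCs, 0.3% parasitemia, 2.5% Hct; compound 72 h, 37C/5% CO2; lyse + SYBR Green I, RT overnight, dark; read ex485/em535; normalize to DMSO and artemisinin 0.29 uM.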

[2] = qHTS for Inhibitors of Plasmodium falciparum (GB4) proliferation (AID 504315);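 further: 0% = DMSO vehicle and -100% = 0.29 µM artemisinin control; nearly all actives have a fitted effect of over 50% in size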
In short: (§1)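 Erythrocytes infected with P. falciparum line (0.3% parasitemia, 2.5% hematocrit final) incubated with compounds 72 h at 37 °C, 5% CO2; SYBR Green lysis buffer added, fluorescence read next day. Normalized to 0.29 uM artemisinin and DMSO.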

[3] = qHTS for Inhibitors of Plasmodium falciparum (7G8) proliferation (AID 504316);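 further: series mostly up to about 6.7 µM; 0% = DMSO vehicle and -100% = 0.29 µM artemisinin full kill; nearly all actives have a fitted effect of over 65% in size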
In short: as §1

[4] = qHTS for Inhibitors of Plasmodium falciparum (HB3) proliferation (AID 504318);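 further: 0% = DMSO vehicle and -100% = artemisinin control; nearly all actives have a fitted effect of over 60% in size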
In short: as §1

[5] = qHTS for Inhibitors of Plasmodium falciparum (CP250) proliferation (AID 504320);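 further: plate controls were DMSO vehicle for no effect and 0.29 µM artemisinin control for full effect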
In short: as §1

[6] = target: Atrial natriuretic peptide receptor 1 (Homo sapiens) (UniProt P16066); test: Natriuretic polypeptide receptor (hNpr1) antagonism - Pilot CMLD screen (AID 1347052; calls by dose curve;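 further: HEK293 cells with hNpr1 stimulated by hNppA peptide at 0.1 nM; cGMP level read as GloSensor luciferase luminescence after agonist stimulation; series mostly up to about 9.2 µM; on the % scale 0 is the no-effect control and ±100 the full control effect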)
Sequence of Atrial natriuretic peptide receptor 1 (Homo sapiens) (P16066 whole entry, looked up): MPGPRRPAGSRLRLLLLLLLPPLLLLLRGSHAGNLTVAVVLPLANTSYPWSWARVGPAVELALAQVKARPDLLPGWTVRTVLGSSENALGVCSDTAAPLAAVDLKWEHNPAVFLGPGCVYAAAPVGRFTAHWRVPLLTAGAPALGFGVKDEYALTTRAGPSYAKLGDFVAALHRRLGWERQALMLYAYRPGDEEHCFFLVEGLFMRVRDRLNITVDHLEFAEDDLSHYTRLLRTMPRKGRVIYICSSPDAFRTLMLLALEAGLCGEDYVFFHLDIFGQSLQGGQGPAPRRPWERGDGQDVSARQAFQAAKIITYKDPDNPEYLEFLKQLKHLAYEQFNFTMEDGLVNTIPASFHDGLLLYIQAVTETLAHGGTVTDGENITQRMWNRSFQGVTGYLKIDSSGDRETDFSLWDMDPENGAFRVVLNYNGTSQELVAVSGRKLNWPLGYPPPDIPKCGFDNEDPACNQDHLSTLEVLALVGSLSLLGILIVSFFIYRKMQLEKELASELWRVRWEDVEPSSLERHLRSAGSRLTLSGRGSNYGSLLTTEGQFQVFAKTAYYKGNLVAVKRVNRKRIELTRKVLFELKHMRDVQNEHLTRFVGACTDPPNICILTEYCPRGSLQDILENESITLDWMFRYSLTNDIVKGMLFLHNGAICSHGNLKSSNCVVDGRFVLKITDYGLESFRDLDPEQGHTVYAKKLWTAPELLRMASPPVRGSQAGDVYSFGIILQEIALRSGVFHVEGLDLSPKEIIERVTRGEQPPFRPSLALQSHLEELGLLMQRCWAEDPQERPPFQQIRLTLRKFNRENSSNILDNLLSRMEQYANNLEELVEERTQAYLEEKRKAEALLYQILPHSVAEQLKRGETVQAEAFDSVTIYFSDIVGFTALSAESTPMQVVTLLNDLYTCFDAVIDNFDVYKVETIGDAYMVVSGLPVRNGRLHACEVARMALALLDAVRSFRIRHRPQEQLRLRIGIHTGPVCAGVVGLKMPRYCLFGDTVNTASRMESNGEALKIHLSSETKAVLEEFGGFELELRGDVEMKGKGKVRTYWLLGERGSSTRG

CCN1C(=NCCOC)N[C@@H](c2ccccc2)[C@H](C(=O)OC)[C@H]1C
inactive: Potency [1] | Potency [2] | Potency [3] | Potency [4] | Potency [5] | Potency [6]

C=C(C[C@]1(C(=O)OC)C[C@]2(CC=C(C)C)C(=O)C(C(=O)CC(C)C)=C(O)[C@@](CC=C(C)C)(C1)C2=O)C(=O)OC
inactive: Potency [1] | Potency [2] | Potency [3] | Potency [4] | Potency [5] | Potency [6]

CC(CCC(=O)OC[C@H]1O[C@H](C#Cc2ccccc2)C=C[C@H]1Oc1ccc(C)cc1)=NOC[C@@H](O)COCc1ccco1
inactive: Potency [1] | Potency [2] | Potency [3] | Potency [4] | Potency [5] | Potency [6]

CC(=O)OC[C@H]1O[C@H](CC=NO[C@@H](C)c2cc(-c3c(C)cc(C)cc3C)no2)C=C[C@@H]1OC(C)=O
inactive: Potency [1] | Potency [2] | Potency [3] | Potency [4] | Potency [5] | Potency [6]

CCOC(=O)CN1C(=O)NC(c2cccs2)C(C(=O)OC)=C1C (stereo not given)
inactive: Potency [1] | Potency [2] | Potency [3] | Potency [4] | Potency [5] | Potency [6]

COCCN1C(=O)C2=C(C1=O)C1N(C)c3ccccc3[C@@]13C[C@@H](CO)N=C3N2 (stereo not given in full)
inactive: Potency [1] | Potency [2] | Potency [3] | Potency [4] | Potency [5] | Potency [6]

CCOC(=O)[C@@]1([C@@H](NC(=O)OC)c2ccccc2)CCCC1=O
inactive: Potency [1] | Potency [2] | Potency [3] | Potency [4] | Potency [5] | Potency [6]

COc1cccc([C@H]2Oc3ccc(OC)cc3C(=NO[C@@H](C)c3cn([C@H](CO)Cc4ccccc4)nn3)[C@H]2O)c1
inactive: Potency [1] | Potency [2] | Potency [3] | Potency [4] | Potency [5] | Potency [6]

CCOC(=O)C1(C(=O)OCC)Cc2ccc(C(C)=O)cc2C1
inactive: Potency [1] | Potency [2] | Potency [3] | Potency [4] | Potency [5] | Potency [6]

COC(=O)CCCC1=CC2=CC(=O)C(C)(OC(=O)c3cccs3)C(=O)C2=CN1CCc1ccccn1 (stereo not given)
inactive: Potency [1] | Potency [2] | Potency [3] | Potency [4] | Potency [5] | Potency [6]

C=C(C)CCN1C(=O)NC(c2ccccc2)C(C(C)=O)=C1C (stereo not given)
inactive: Potency [1] | Potency [2] | Potency [3] | Potency [4] | Potency [5] | Potency [6]

CC1(OC(=O)c2cccs2)C(=O)C=C2C=C3CCCN3C=C2C1=O (stereo not given)
inactive: activity, negative = inhibition [1] -0.249% [at 1.12 µM] | Potency [2] | Potency [3] | Potency [4] | Potency [5] | Potency [6]

CCCCc1nc2c(c3c1C[C@H](C)OC3)CN(S(=O)(=O)CCCC)CC2
inactive: Potency [1] | Potency [2] | Potency [3] | Potency [4] | Potency [5] | Potency [6]

C=CCC(O)(C#Cc1ccccc1)c1ccccc1 (stereo not given)
inactive: Potency [1] | Potency [2] | Potency [3] | Potency [4] | Potency [5] | Potency [6]

COC(=O)N1C(c2ccccc2)=Cc2ccccc2C1C1(C(=O)OC)CCCC1=O (stereo not given)
inactive: Potency [1] | Potency [2] | Potency [3] | Potency [4] | Potency [5] | Potency [6]

C=C(C)CCCN1C=C(C(C)=O)C(c2ccccc2)NC1=O (stereo not given)
inactive: Potency [1] | Potency [2] | Potency [3] | Potency [4] | Potency [5] | Potency [6]

OC[C@H]1O[C@H](C#Cc2ccccc2)C=C[C@@H]1O
inactive: Potency [1] | Potency [2] | Potency [3] | Potency [4] | Potency [5] | Potency [6]

COC(=O)C1=C[C@@H]([C@@H](C)[C@H](OC)c2ccccc2Br)[C@@H]2OCCC[C@H]12
inactive: Potency [1] | Potency [2] | Potency [3] | Potency [4] | Potency [5] | Potency [6]

COCCN1C(=O)C2=C(C1=O)C1N(C)c3ccccc3[C@@]13C[C@@H](CO)N(C(=O)CCC(=O)OC)C3=N2 (stereo not given in full)
inactive: Potency [1] | Potency [2] | Potency [3] | Potency [4] | Potency [5] | Potency [6]

CCCC=CC1C(=O)[C@@H]2O[C@H]2C2(OCC(CC)(CC)CO2)C1CO (stereo not given in full)
inactive: Potency [1] | Potency [2] | Potency [3] | Potency [4] | Potency [5] | Potency [6]
